High-throughput results as filed in PubChem BioAssay.
The full list was thinned out, with hits kept by preference.
VDR inh: vitamin D3 receptor (human) inhibition | 400,000 tested, 0.93% active | P11473 | VDR-SRC2-3 peptide fluorescence polarization, 2 h | Potency, µM, for inactives: max response, negative = inhibition, hits mostly inhibitors; further: on the % scale 0 is the no-effect control and ±100 the full control effect
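Signal is fluorescence polarization, reporting how far test compounds block the interaction of VDR with the SRC2-3 coregulator peptide after a 2 h room-temperature incubation.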
G9a inh: blocks human histone lysine methyltransferase G9a. 350,000 tested, 8.8% active. Q96KQ7. G9a H3K9 monomethylation, AlphaScreen, 2 h. Potency, µM (highest dose often 102 µM), without a hit: at the top dose activity, negative = inhibition, hits mostly inhibitors. AID 504332; further: on the % scale 0 is the no-effect control and ±100 the full control effect; nearly all actives have a fitted effect of over 75% in size
Target sequence (Q96KQ7 913-1193 limits assumed): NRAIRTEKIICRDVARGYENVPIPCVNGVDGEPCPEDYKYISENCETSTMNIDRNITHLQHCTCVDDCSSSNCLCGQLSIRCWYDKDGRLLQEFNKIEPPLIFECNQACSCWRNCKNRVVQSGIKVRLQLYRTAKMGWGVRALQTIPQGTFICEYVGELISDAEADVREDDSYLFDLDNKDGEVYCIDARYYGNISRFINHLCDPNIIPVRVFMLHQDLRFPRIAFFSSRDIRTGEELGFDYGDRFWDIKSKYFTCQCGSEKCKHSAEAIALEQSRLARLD
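Chemiluminescent proximity detection of H3K9 monomethylation, read after 10 min bead incubation in the dark. Reaction: 20 nM G9a, 500 nM biotin-H3K9 peptide, 20 uM SAM cofactor, 2 h, room temperature, following 15 min enzyme-compound preincubation.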
Glioma ERSR ind: ER stress response induction in glioma. U87-MG GRP78 promoter luciferase reporter, 16 h. Potency, µM, without a hit: at the highest dose activation, usual class: activators. 420,000 tested, 0.02% active; further: series mostly up to about 76 µM; % of control where 0% means no effect; nearly all actives have a fitted effect of over 35% in size
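ERSR induction read as luciferase luminescence (Bright-Glo, 10 min at room temperature) in stably transfected human U87-MG glioma cells exposed to compounds for 16 h, using GRP78 as sensor.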
Sfp inh: inhibitors of Bacillus subtilis Sfp phosphopantetheinyl transferase | Biochemical Sfp PPTase activity, qHTS | Potency, µM, for the others: largest response in the series, negative = inhibition, usual class: inhibitors | 310,000 tested, 3.5% active | AID 1490 | Q9F4F7;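 further: the enzyme is Sfp with the accession as filed and its product quenches rhodamine fluorescence; 0% = enzyme reaction without inhibitor and -100% = no enzyme wells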
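Buffer: 50 mM Hepes-Na pH 7.6, 10 mM MgCl2, 0.01% Nonidet P-40, 0.01% BSA. Enzyme 15 nM, pre-exposed to compound 15 min; substrates then added and fluorescence change tracked over 30 min.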
12-LOX inh: ALOX12 (human) lipoxygenase inhibition; P18054; purified 12hLO, xylenol orange hydroperoxide absorbance; Potency, µM (doses to about 108 µM), without a hit: at the highest dose activity change, negative = inhibition, hits mostly inhibitors; 580,000 tested, 1.1% active; AID 1671190; further: on the % scale 0 is the no-effect control and ±100 the full control effect
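Purified human 12hLO at 150 nM in 25 mM Hepes, 0.01% Triton X-100, pH 7.0, preincubated 15 min at room temperature with compound. Reaction started with 40 uM arachidonic acid, 30 min at room temperature. Hydroperoxide measured by Fe-xylenol orange, 573/405 nm absorbance ratio.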
Numbers without * were called inactive; ? = inconclusive; / = no result given; [ ] = dose if it differs, or a comment. The call rests on the fitted dose curve; in most records, active means well fitted curve in the direction sought with a large enough effect; inconclusive means small, poorly fitted or top-dose-only effect, or another doubt; inactive means no such curve, though single readings can be large; an effect the other way counts as inactive or inconclusive. Potency means the concentration at half of the fitted maximal effect.

SMILES	VDR inh	G9a inh	Glioma ERSR ind	Sfp inh	12-LOX inh
COc1cc(C(=O)OCc2cccc(C#N)c2)cc(OC)c1C	/	/	/	/	10%
CCCCCCCCCCCC[N+](C)(C)Cc1ccccc1	/	/	-7%	/	4%[22.9 µM]
O=C(/C=C/c1ccccc1)Nc1ccc(N2CCCCC2)cc1	1%	2.8µM*	1%	15%	-23%
COc1ccc2sc(N(CCCN(C)C)C(=O)c3ccc(S(=O)(=O)N(C)Cc4ccccc4)cc3)nc2c1	-4%	45µM*	-4%	/	?
COc1ccc2[nH]c3c(Cl)ncnc3c2c1	-3%	-11%	-2%	-1%	-17%
C/C(N)=C(/C#N)C(=O)COC(=O)COc1ccc(Cl)cc1C	-10%	50µM*	-3%	14%	0%
COc1ccccc1NS(=O)(=O)c1ccc2nc(CCl)[nH]c2c1	-9%	20µM*	1%	-20%	-11%
COc1cccc(-n2c(-c3cccc(S(=O)(=O)N(C)C)c3)n[nH]c2=S)c1	-11%	2.5µM*	-1%	50µM*	?
CCCCOc1ccc(NC(=O)c2ccc(Cl)cc2)c2cccnc12	/	/	/	/	-27%
Cc1c(C(=O)N2CCCC(C)C2)sc2ncnc(NCCN3CCCCC3)c12 (stereo not drawn)	/	/	-6%	/	2%
O=C(Nc1ccc2c(c1)CCC2)c1cccc2ccccc12	/	/	/	/	55%
COc1cc(/C=N/Nc2ccc(F)cc2F)cc(OC)c1OC	8%	1.8µM*	0%	6%	?
CCn1c(C)cc(/C=C2\NC(=O)N(Cc3ccccc3)C2=O)c1C	-7%	13µM*	-3%	-2%	3%
Cc1ccc(NC2CCCCC2NS(=O)(=O)c2ccccc2)c(C)c1 (stereo not drawn)	18%	45µM*	-6%	4%	4%
CN(C)c1ccc(C(=O)OCC(=O)N2CCOCC2)cc1	-5%	7%	3%	20%	-2%
O=C(O)[C@H](Cc1ccccc1)NC(=O)N1CCC(Cc2ccccc2)CC1	5%	14µM*	-1%	17%	?
CCCc1cc2c(-c3ccccc3)cc(=O)oc2cc1OCc1ccc(C(=O)O)o1	-24%	45µM*	4%	-29%	?
O=c1[nH]c(CN2CCCCC2)nc2ccccc12	-15%	?	1%	-17%	?
COc1ccccc1NCCC(=O)O	-12%	-4%	-3%	10%	?
Cc1ccc(NC(=O)CN2C(=O)N/C(=C/c3cc(C)n(-c4ccc(C(=O)O)cc4)c3C)C2=O)cc1	-6%	28µM*	1%	-45%	?
COc1ccccc1N(C)S(=O)(=O)c1ccc(C(=O)Nc2ccc(N3CCOCC3)cc2)cc1	-7%	40µM*	-1%	15%	-6%
Cc1ccccc1NS(=O)(=O)c1ccc(F)cc1	-3%	7%[59 µM]	-4%	22%	-18%
Cc1ccc(S(=O)(=O)N2CCN(S(=O)(=O)c3ccccc3)C2c2ccc(N(C)C)cc2)cc1 (stereo not drawn)	-2%	8.9µM*	-2%	2%	-21%
Clc1ccccc1OCCCCN1CCCCC1	-7%	/	7%	-21%	?
Oc1ccccc1Nc1nc(NCc2ccccc2)c2ccccc2n1	-3%	/	-12%	28µM*	?
SMILES	VDR inh	G9a inh	Glioma ERSR ind	Sfp inh	12-LOX inh
CCCc1cc(Nc2cccc(OCC)c2)n2ncnc2n1	4%	56µM*	-4%	5%	25%
CCc1cc2c(=O)n(Cc3ccco3)c(SCc3c(C)noc3C)nc2s1	79µM*	?	?	-87%	1%
CCOc1ccccc1NC(=O)CSc1ccc(-c2ccco2)nn1	-15%	25µM*	1%	50µM*	?
COC(=O)C1=C(C)NC(=S)NC1c1cccc(OC)c1 (stereo not drawn)	/	/	/	/	-25%
Cc1nn(CC(=O)c2cc(C)n(CCC(C)C)c2C)c(=O)c(C#N)c1C	/	/	/	/	-9%
COc1cccc(NC(=O)/C=N/O)c1	/	/	/	/	10%
COc1cccc(C2CC(=O)N3CN(c4ccccc4F)CSC3=C2C#N)c1 (stereo not drawn)	45µM*	2.8µM*	-6%	7.9µM*	8.9µM*
O=C(O)c1nc(NCCc2ccccc2)ncc1Cl	-12%	35µM*	-4%	8%	-16%
CC(=O)Nc1ccc(Nc2ncnc3ccccc23)cc1	/	?	/	7%	/
COc1ccc(OCc2nnc(SCC(=O)N3CCc4ccccc4C3)n2C)cc1	/	/	/	/	10%
Cc1ccc(S(=O)(=O)CC(=O)N(CCCN2CCOCC2)c2nc3c(F)cccc3s2)cc1	-3%	?	3%	/	-12%
CCN1C(=O)/C(=C/c2c(C)nn(C)c2C)SC1=S	18%	?	6%	?	10µM*
COCCn1c(=S)[nH]c2cc(C(=O)NC(C)C)ccc2c1=O	-17%	11µM*	-3%	21%	-27%
CN(C)c1ccc(C2Nc3cccc4cccc(c34)N2)cc1	25%	40µM*	0%	-25%	332%
Cc1ccc(S(=O)(=O)Nc2c(C(=O)O)[nH]c3ccccc23)c(C)c1	-22%	?	7%	18%	28%
CCOC(=O)c1c(NC(=O)CSc2nnc(C)s2)sc2c1CCN(C)C2	-13%	4.5µM*	-7%	18µM*	7%
CN(C)c1ncnc2ccc(-c3ccoc3)cc12	?	2%[0.501 µM]	1%	0%	?
CCc1cccc2c(C(=O)COC(=O)c3ccc(C)s3)c[nH]c12	/	/	/	/	45%
CCc1ccc(OCC(=O)OCC(=O)c2cc3ccccc3o2)cc1	/	/	/	/	-21%
C[N+]1(CC(=O)OCCCC2CCCCC2)CCCC1	-22%	56µM*	-2%	-2%	2%
O=C(O)c1ccc(NC(=O)c2cccc(C(=O)Nc3ccc(C(=O)O)cc3)n2)cc1	-9%	22µM*	-4%	-6%	8%
CCN(CC)c1ccc(/C=N/N2CCN(Cc3ccc(C)cc3)CC2)c(O)c1	?	-50%[12.7 µM]	-2%	2%	-10%
CC(=O)N(C(C)=O)c1ncnc2c1c(-c1ccc(Cl)cc1)nn2C(C)(C)C	50µM*	/	-6%	-10%	-12%
